Data as given in paper PMC4336329 (PLoS ONE, 2015).
Out of some 310,000 compounds screened, about 14,000 (4.5%) showed an effect of 50% or more. Effects have a minus sign here. The entries come from a sample that favours strong results as a whole.

The compounds below were run against human ether-à-go-go-related gene (hERG) potassium channel (human, UniProt Q12809) (assay: primary screen, population patch clamp on CHO cells stably expressing hERG; higher = less effect of the substance).
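Further: peak tail current of the secondary pulse compared with the same well before compound.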

Chain of human ether-à-go-go-related gene (hERG) potassium channel (Q12809 whole entry, looked up): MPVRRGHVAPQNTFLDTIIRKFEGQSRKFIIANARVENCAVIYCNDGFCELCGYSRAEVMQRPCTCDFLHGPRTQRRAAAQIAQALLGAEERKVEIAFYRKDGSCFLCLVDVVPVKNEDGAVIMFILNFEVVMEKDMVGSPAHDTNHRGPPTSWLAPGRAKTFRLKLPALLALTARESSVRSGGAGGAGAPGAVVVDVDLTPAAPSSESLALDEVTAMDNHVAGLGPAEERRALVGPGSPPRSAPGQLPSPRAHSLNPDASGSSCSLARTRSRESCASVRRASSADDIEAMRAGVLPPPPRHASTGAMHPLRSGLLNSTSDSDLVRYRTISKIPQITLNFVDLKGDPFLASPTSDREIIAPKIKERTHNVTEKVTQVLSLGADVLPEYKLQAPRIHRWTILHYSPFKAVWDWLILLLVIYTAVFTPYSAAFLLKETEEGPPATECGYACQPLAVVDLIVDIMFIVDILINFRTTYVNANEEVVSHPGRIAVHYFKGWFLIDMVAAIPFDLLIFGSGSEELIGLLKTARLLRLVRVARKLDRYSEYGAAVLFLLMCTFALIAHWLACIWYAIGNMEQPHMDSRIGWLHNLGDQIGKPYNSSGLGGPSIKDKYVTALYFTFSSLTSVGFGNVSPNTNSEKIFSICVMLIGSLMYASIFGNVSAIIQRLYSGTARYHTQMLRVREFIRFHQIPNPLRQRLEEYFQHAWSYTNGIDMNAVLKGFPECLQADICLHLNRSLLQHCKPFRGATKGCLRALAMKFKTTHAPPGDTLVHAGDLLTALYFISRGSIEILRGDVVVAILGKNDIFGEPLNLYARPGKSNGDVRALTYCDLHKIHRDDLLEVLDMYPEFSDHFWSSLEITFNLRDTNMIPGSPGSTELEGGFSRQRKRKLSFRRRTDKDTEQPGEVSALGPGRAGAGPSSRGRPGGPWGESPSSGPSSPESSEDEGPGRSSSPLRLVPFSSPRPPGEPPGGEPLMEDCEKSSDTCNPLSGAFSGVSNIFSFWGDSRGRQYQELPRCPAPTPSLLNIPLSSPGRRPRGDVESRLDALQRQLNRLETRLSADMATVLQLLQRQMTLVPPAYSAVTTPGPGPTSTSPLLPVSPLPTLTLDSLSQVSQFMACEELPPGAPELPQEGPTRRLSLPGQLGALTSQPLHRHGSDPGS

Structure (SMILES)	hERG current change (%, negative = inhibition) at 10uM
OC(CCN1CCCCC1)c1ccc(-c2ccccc2)cc1 (stereo not drawn)	-56.4%
COC(=O)c1ccccc1NC(=O)CN1CCN(C23CC4CC(CC(C4)C2)C3)CC1	-77.5%
N#Cc1ccc(CSc2nnc(-c3cccs3)n2-c2ccccc2)cc1	-72.7%
CCn1c(-c2ccc(N)cc2)nc2ccccc21	4.21%
O=c1[nH]c(=O)c2nc3c4ccccc4c4ccccc4c3nc2[nH]1	4.75%
COc1ccc(NC(=S)NCCN2CCC(C)CC2)cc1	-46%
O=C(CN1CCCCC1)N1CCCc2c1c(=O)oc1ccc(OCc3ccccc3)cc21	-54.6%
Cc1ccc(-n2c(C)nnc2SCC(=O)N2CCc3ccccc3C2)cc1C	-21.9%
COCCNC(=O)Cn1cnc2ccc(S(=O)(=O)N3CCC(C)CC3)cc2c1=O	-15.1%
O=C(NCc1ccccc1CN1CCCCC1)c1ccc(Cl)cc1N1CCCC1=O	-30.4%
CCc1ccc(OC)c(S(=O)(=O)Nc2ccccc2C)c1	3.86%
CC1(C)CC(=O)C(C=NCCN2CCN(C3CC(=O)N(c4ccc(Br)cc4)C3=O)CC2)=C(O)C1 (stereo not drawn)	-19.3%
O=C(CSc1cn(CC(=O)N2CCOCC2)c2ccccc12)N1CCOCC1	12.8%
CCCN(CCC)CC(O)Cn1c2ccccc2c2ccccc21 (stereo not drawn)	-32.1%
COc1ccc(C(=O)C2CCCN(CCO)C2)c(C)c1 (stereo not drawn)	4.23%
Cc1nn(C)c(Oc2ccc(Cl)cc2)c1C(=O)O	12.8%
O=C(NCc1ccccn1)c1ccccc1OCc1ccc(F)cc1	-56.9%
CCn1c(=O)c(C(=O)Nc2ccccc2F)c(O)c2ccccc21	17.2%
O=S(=O)(Cc1cccc(F)c1)c1c[nH]c2ccccc12	8.65%
C/C=C(\C)CN1CCC(Oc2cccc(C(=O)NCc3ccccn3)c2)CC1	-4.59%
O=C(c1cnn2c1NC(c1ccc(Br)cc1)CC2C(F)(F)F)N1CCN2CCCC2C1 (stereo not drawn)	-63.5%

Structure (SMILES)	hERG current change (%, negative = inhibition) at 10uM
O=C(CN1CCCCCC1)NC(c1ccccc1)c1ccccc1.O=C(O)C(=O)O	-57.7%
COC(=O)C1=C(c2ccc(S(C)(=O)=O)cc2)C[C@@H]2CC[C@H]1N2C(=O)NCc1cccc2ccccc12	-61.6%
CCOC(=O)c1cnc(-c2ccccc2)nc1Oc1ccc(OC)cc1	14.2%
O=C(C1CCN(c2nc3ccc(Br)cc3s2)CC1)N1CCC2(CC1)OCCO2	-62.3%
CCOc1cccc(/C=N/Nc2ccc(S(=O)(=O)N(CC)CC)cn2)c1O	6.79%
O=C(c1cccn2c(=O)c3ccc(Cl)cc3nc12)N1CCC2(CC1)OCCO2	-11.2%
CCOC(=O)N1CCN(C(=O)c2oc(=O)c3ccccc3c2-c2ccc(C)cc2)CC1	-31.4%
COc1ccc(CNC(=O)Cc2nn(C)c(=O)c3ccccc23)cc1	-14.2%
O=C(O)C1CCCN(S(=O)(=O)c2ccc(-c3ccc(=O)[nH]n3)s2)C1 (stereo not drawn)	16.5%
COc1ccc(-c2csc3nc(-c4ccccc4)oc(=O)c23)cc1OC	14.3%
CCCCCN(C(=O)CCC(=O)OC(C)C(=O)NCc1ccccc1)c1c(N)n(CCCC)c(=O)[nH]c1=O (stereo not drawn)	-14.5%
CCCCCCn1cc(C(=O)O)c(=O)c2cc(F)c(N3CCCCC3)cc21	5.7%
CCc1cccc(CC)c1NC(=O)COc1ccccc1C(=O)c1cc(C#N)c(=O)n(C2CCCCC2)c1	14.4%
CCOc1ccc(/C=C(\C)C(=O)c2c(C)cc(C)[nH]c2=O)cc1	5.24%
O=C(CCCCCNC(=O)N1CCn2c1nc1ccccc12)NCCc1ccccc1	9.42%
Cn1c(SCc2nc(-c3ccccc3)no2)nnc1-c1ccco1	-18.4%
CCN(CCCNC(=O)CSc1cc(=O)n(C)c2cc(Cl)ccc12)Cc1ccccc1	-58.8%
CCOc1ccc(C(=O)NN2C(=O)C3C4C=CC(O4)C3C2=O)cc1 (stereo not drawn)	-14%
NC(=O)CC(NC(=O)c1ccccc1)c1ccc(N2CCC(Cc3ccccc3)CC2)c([N+](=O)[O-])c1 (stereo not drawn)	4.44%
CCOCCn1c(=O)c2c(nc3n2CC(C)CN3Cc2ccccc2)n(C)c1=O (stereo not drawn)	-49.5%
COC(=O)Cc1ccc(NC(=S)NCc2ccccc2Cl)cc1	-6.56%

Structure (SMILES)	hERG current change (%, negative = inhibition) at 10uM
O=P(COCCO)(c1ccccc1)c1ccccc1	-4.96%
CC(=O)Oc1ccc(/C=C(\NC(=O)c2ccco2)C(=O)NCc2ccco2)cc1	-52%
C/C(CCc1ccc2c(c1)OCO2)=N\NC(=O)c1ccccc1	9.96%
O=C(C1CCC1)N1CCN(c2ccccc2)CC1	13.6%
CC(COc1ccccc1)N1CCC(CO)(CCc2ccccc2)CC1 (stereo not drawn)	-80.3%
CCCCn1c(N)c(N(CC(C)C)C(=O)CCCc2cccs2)c(=O)[nH]c1=O	-9.44%
COc1ccc(CNC(=O)CN2CCN(S(=O)(=O)c3cccs3)CC2)cc1OC	1.64%
OCCCNc1c2ccccc2nc2ccccc12	-65.6%
CCNC(=O)COC(=O)C1CCC(=O)N(c2ccc(OC)cc2)C1c1ccc(OC)cc1 (stereo not drawn)	-32.2%
CCOC(=O)c1c(N)c2cc([N+](=O)[O-])cnc2n1C	17.3%
COc1cccc(C(=O)Nc2cccc(-c3nnc(-c4ccco4)o3)c2)c1	-51.4%
Cc1c(Cl)c([N+](=O)[O-])nn1CC(=O)NC(C)C1CC2CCC1C2 (stereo not drawn)	-12.9%
COc1ccccc1NC(=O)C(C)Sc1nc2ccccc2c(=O)n1CC1CCCO1 (stereo not drawn)	-37.2%
NS(=O)(=O)c1ccc(CNS(=O)(=O)c2ccc3ccccc3c2)cc1	1.74%
CCCN1C2CCCC1CC(NC(=O)c1ccccc1)C2 (stereo not drawn)	-18.9%
CN(C)CCn1c2c(c(SCC(=O)Nc3ccccc3C(F)(F)F)nc1=O)CCCC2	-18.4%
CCCOc1ccc(N2C(=O)CC(NCC#N)C2=O)cc1 (stereo not drawn)	2.57%
C=CCc1ccc(OCCCNC2CCCC2)c(OC)c1	-48.1%
O=C(NCC(c1ccco1)N1CCN(c2ccccc2)CC1)c1ccc2c(c1)OCO2 (stereo not drawn)	-5.86%
CCCCc1nc2c(C)c(N)cnc2n1Cc1cccc([N+](=O)[O-])c1	-44.1%
Cc1ccccc1-c1nc(CN2CCCC(C(=O)NCc3cccnc3)C2)c(C)o1 (stereo not drawn)	-64%

Structure (SMILES)	hERG current change (%, negative = inhibition) at 10uM
Cc1cccc(N=CC=C2OC(C)(C)C(C)(C)O2)c1	3.43%
COc1ccc(C)cc1Cn1nnc2ccccc21	-4.34%
CC(NC(=O)Cn1cc2c(n1)CCCCC2)c1ccccc1 (stereo not drawn)	1.69%
Cc1ccc(N(C(=O)c2snc(C(N)=O)c2N)C(C(=O)NCC2CCCO2)c2ccc(C)o2)c(C)c1 (stereo not drawn)	-40.9%
O=S(=O)(Nc1ccc(Cc2ccncc2)cc1)c1ccc(Cl)c(Cl)c1	-53.4%
O=C(CCn1c(=O)c2ccccc2n(Cc2cc(=O)n3ccccc3n2)c1=O)NCc1ccco1	-4.21%
CCn1c(=O)c2c(nc3n2CC(C)CN3CCc2ccccc2)n(C)c1=O (stereo not drawn)	-72.6%
Cn1c(=O)n(C)c2cc([N+](=O)[O-])c(N3CCN(C(=O)c4cccc(F)c4)CC3)cc21	-32.7%
CC(Sc1cnc2ccccc2n1)C(=O)O (stereo not drawn)	15.9%
CC1CCC(C(C)C)C(OC(=O)C2=C3c4ccccc4S(=O)(=O)N3CC2)C1 (stereo not drawn)	12.3%
CC(C)N1CCc2c(sc(NC(=O)c3ccco3)c2C(N)=O)C1.Cl	-6.82%
CCN(CC(=O)Nc1c(F)cccc1F)C(=O)c1cccc(-n2cccc2)c1	-27.1%
CCN(CC)CCN(C(=O)c1ccc([N+](=O)[O-])cc1)c1nc2c(OC)cccc2s1.Cl	-73.2%
Cc1cc(Cl)ccc1OCCCC(=O)N1CCCCC1	-14.2%
COc1ccc(NCc2nnc(SCC(=O)Nc3ccccc3)n2C)cc1	-12.5%
N#Cc1nc(COc2cccc(Cl)c2)oc1NCc1ccco1	-16.8%
O=C(NCCCN1CCCC1=O)c1cccc(Oc2ccccc2)c1	10.5%
CCOCCCNC(=O)c1cc(-c2cccnc2)nc2ccc(S(=O)(=O)N3CCC(C)CC3)cc12	12.9%
C/C(CC(=O)Nc1ccccn1)=N\NC(=O)c1ccccc1O	6.73%
O=C(c1ccc2ccccc2c1)N1CCN(c2ccc([N+](=O)[O-])c(N3CCOCC3)c2)CC1	-18.8%
Oc1c(Br)cc(C2N=C(c3ccccc3Cl)NO2)cc1Br (stereo not drawn)	-2.5%
